Results filed as inconclusive are left out. Unmarked numbers belong to inactive results. Active and inactive are the calls of the source. Calls come from the whole dose curve; as a rule, active = well fitted inhibition curve with a large enough effect; inconclusive = small, poorly fitted or top-dose-only effect, or effect the other way; inactive = flat fitted curve, though single readings scatter.
Assay: qHTS for Inhibitors of Plasmodium falciparum (CP250) proliferation (AID 504320)
Conditions: P. falciparum CP250 in erythrocytes, SYBR Green DNA, 72 h; series mostly up to 6.7 µM; activity change, negative = inhibition: at the top concentration
Outline: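 Parasite growth measured as SYBR Green DNA fluorescence (ex 485, em 535 nm) after overnight lysis following 72 h culture at 37 °C, 0.3% parasitemia, 2.5% hematocrit. Values normalized against DMSO and 0.29 uM artemisinin controls, with plate-stack correction.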
Potency is the fitted concentration of half-maximal effect.

Q: Which “activity change, negative = inhibition” value does the source give for `C[C@H]1C[C@@H](C)O[C@@]2(C1)C(=O)N(Cc1ccccc1C(F)(F)F)c1ccccc12` here?
A: 0.031%

Q: Which “activity change, negative = inhibition” value does the source give for `CCN1C(=NCC(C)C)NC(c2cccc(F)c2)C(C(=O)OC)=C1C` (centres undefined) here?
A: -12.7%

Q: Which “activity change, negative = inhibition” value does the source give for `CCCNC(=O)OC[C@H]1O[C@H](CCON=Cc2ccc(C(=O)N3[C@H](C(=O)OC)CC[C@H](C)[C@@H]3c3ccc(C)cc3)cc2)C=C[C@H]1Oc1ccc(OC)cc1` here?
A: -5.42%

Q: With `COC(=O)N1C2CC(=O)O[C@H]3c4cc5c(cc4[C@]1(C)[C@@]3(Br)c1ccccc12)OCO5` as the molecule, how does the Potency read?
A: 1.51 µM (active)

Q: With `CC(C)(C)c1ccc(O[C@@H]2[C@H](O)CO[C@@H]2C=CC#Cc2ccccc2)cc1` as the molecule, how does the “activity change, negative = inhibition” value read?
A: 1.67%

Q: For `CC(CCN1CCc2nc(-c3ccccc3)c(-c3ccccc3)cc2C1)=NO[C@H](C)CN1CCCCc2nc(C)c(C)cc21`, which “activity change, negative = inhibition” value is on record?
A: -9.62%

Q: With `Cc1cccc(C)c1Nc1oc(-c2ccccc2)nc1-c1ccccc1F` as the molecule, how does the “activity change, negative = inhibition” value read?
A: -18.3%

Q: With `C[C@@H]1C(c2ccccc2)=CC(=O)c2nc3ccccc3cc2[C@@H]1C(=O)N1CCCC1` as the molecule, how does the “activity change, negative = inhibition” value read?
A: -1.58%

Q: For `COc1cc2c(c(OC)c1OC)CC(c1ccccc1)=C(c1ccccc1)CC2NC(=O)C(F)(F)F` (centres undefined), which “activity change, negative = inhibition” value is on record?
A: -3.34%

Q: Which “activity change, negative = inhibition” value does the source give for `COCCN1C(=O)C2=C(C1=O)C1N(C)c3ccccc3[C@@]13C[C@@H](CO)N(C(=O)c1ccc(Br)cc1)C3=N2` (some centres undefined) here?
A: 1%

Q: Which “activity change, negative = inhibition” value does the source give for `COc1ccc2c(c1)O[C@@H](c1ccc3c(c1)OCO3)[C@H](OC(=O)NCCOc1ccccc1)C2=O` here?
A: -0.235%

Q: Which “activity change, negative = inhibition” value does the source give for `C[C@@H]1[C@H](c2ccccc2)c2cc3ccccc3nc2C(=O)C[C@@H]1C(=O)N1CCCC1` here?
A: 1.19%

Q: Which “activity change, negative = inhibition” value does the source give for `C=CC[C@H]1C(=O)N2[C@@H](C[C@@H](C)[C@@H]2c2ccccc2)[C@@H](CC=C)C(=O)N2[C@H]1C[C@@H](C)[C@@H]2c1ccccc1` here?
A: -0.673%

Q: With `COC(=O)C1=C(C(=O)OC)[C@@H]2N(C)c3ccccc3[C@@]23CCC(=O)N(Cc2ccc4c(c2)OCO4)C3=N1` as the molecule, how does the “activity change, negative = inhibition” value read?
A: 1.4%

Q: For `CCc1cc2c(nc1CC)CCN(CCC(C)=NO[C@H](C)c1cn([C@H](CO)Cc3ccccc3)nn1)C2`, which “activity change, negative = inhibition” value is on record?
A: -16.2%

Q: With `COc1cccc([C@@H]2Oc3ccc(OC)cc3C(=O)[C@@H]2O)c1` as the molecule, how does the “activity change, negative = inhibition” value read?
A: -3.85%

Q: Which “activity change, negative = inhibition” value does the source give for `COC(=O)c1ccc(CN2C(=O)[C@@]3(CC(C)=C[C@@H](COc4ccccc4)O3)c3ccccc32)cc1` here?
A: -12.2%

Q: Which “activity change, negative = inhibition” value does the source give for `Cc1cc2c(c(=O)n1Cc1ccccc1)[C@H]1O[C@](c3ccsc3)(Cc3cc(C#N)ccc31)O2` here?
A: -0.657%

Q: Which “activity change, negative = inhibition” value does the source give for `Fc1ccccc1-c1nc(-c2ccccc2)oc1NCc1ccccc1` here?
A: 0.202%

Q: With `COC(=O)C1=C(C)N(Cc2ccccc2)C(=NCC(C)C)NC1c1ccc(Br)cc1` (centres undefined) as the molecule, how does the “activity change, negative = inhibition” value read?
A: -0.32%

Q: Which “activity change, negative = inhibition” value does the source give for `CC=CC1=Cc2ccccc2C(C(C(=O)OC)C(=O)OC)N1C(=O)OC` (centres undefined) here?
A: -3.15%

Q: For `Cc1ccc(C=CC2=C[C@]3(C)C[C@]2(C)[C@H](c2ccc(C)cc2)CC3=O)cc1`, which “activity change, negative = inhibition” value is on record?
A: -1.14%

Q: For `COC(=O)C1=C(C(=O)OC)[C@@H]2N(Cc3ccccc3)c3ccccc3[C@@]23C[C@@H](CO)N=C3N1`, which “activity change, negative = inhibition” value is on record?
A: 6.09%

Q: With `COC1=CC2C(=O)C([C@@H]3c4ccccc4C[C@]23C)C1(O)c1cccc(OC)c1` (some centres undefined) as the molecule, how does the “activity change, negative = inhibition” value read?
A: 1.84%

Q: With `CC1=CC[C@@H](COc2ccccc2)O[C@@]2(C1)C(=O)N(Cc1ccc(Br)cc1)c1ccccc12` as the molecule, how does the “activity change, negative = inhibition” value read?
A: -0.166%

Q: With `CCOC(=O)CN1C(=O)[C@]2(O[C@H](COc3ccccc3)CC3=CCCC32)c2c(Br)cccc21` (some centres undefined) as the molecule, how does the “activity change, negative = inhibition” value read?
A: -4.8%

Q: With `COc1ccc([C@]23Cc4ccccc4[C@H](O2)C2=C(CCCC2=O)O3)cc1` as the molecule, how does the “activity change, negative = inhibition” value read?
A: 0.66%

Q: For `COC(=O)CC=C1c2ccccc2[C@@H](O)[C@@H]1C`, which “activity change, negative = inhibition” value is on record?
A: -4.09%

Q: For `COC(=O)CC=C[C@@H](C)[C@H](NC(=O)OCC(Cl)(Cl)Cl)c1ccc(-c2ccccc2)cc1`, which “activity change, negative = inhibition” value is on record?
A: -13.5%

Q: Which “activity change, negative = inhibition” value does the source give for `CCOC(=O)CN1C(=O)[C@@]2(CC(C)=CC[C@@H](COc3ccccc3)O2)c2ccccc21` here?
A: 4.21%

Q: Which “activity change, negative = inhibition” value does the source give for `CCC(C)CN1C(=O)NC(CCc2ccccc2)C(C(C)=O)=C1C` (centres undefined) here?
A: 1.34%

Q: Which “activity change, negative = inhibition” value does the source give for `COc1ccc([C@]23Cc4cc(OC)c(OC)cc4[C@H](O2)c2c(cc(C)n(Cc4ccccc4)c2=O)O3)cc1` here?
A: -4.86%

Q: Which “activity change, negative = inhibition” value does the source give for `CCC=CC[C@@]1(C(=O)OC)C=C[C@@H](C)[C@H](c2ccccc2Br)N1C(=O)C(F)(F)F` here?
A: -15.3%

Q: Which “activity change, negative = inhibition” value does the source give for `N#Cc1ccc2c(c1)C[C@]1(c3ccsc3)Oc3c(c(=O)oc4ccc(F)cc34)[C@@H]2O1` here?
A: 0.121%

Q: Which “activity change, negative = inhibition” value does the source give for `COc1cccc([C@@H]2Oc3ccc(Br)cc3C[C@@H]2OC(=O)Nc2cc(OC)c(OC)c(OC)c2)c1` here?
A: 3.82%

Q: For `C=C(C)C1CC23C(=O)[C@]4(C(=O)c5ccccc5)C[C@@]5(C)CCC(CC2C1(C)C)(C4=O)[C@@]35OC` (some centres undefined), which “activity change, negative = inhibition” value is on record?
A: -17.9%

Q: For `C[C@@H]1C=CCC(=O)N[C@@H](c2cccc(Br)c2)[C@H](C)C=CCC(=O)N[C@@H]1c1cccc(Br)c1`, which “activity change, negative = inhibition” value is on record?
A: -3.06%

Q: Which “activity change, negative = inhibition” value does the source give for `C[C@@H]1[C@@H](c2ccccc2)c2cc3ccccc3nc2-c2nc3ccccc3cc2[C@H]1C(=O)N1CCCC1` here?
A: 2.77%

Q: With `Oc1c(CN2CCOCC2)cc2c(c1-c1c(O)c(CN3CCOCC3)cc3c1CCCC3)CCCC2` as the molecule, how does the “activity change, negative = inhibition” value read?
A: 0.344%
